Common to all, as to experiment: DAPPL (digital affinity profiling via proximity ligation, sequencing); 10 mM Tris-HCl pH 7.5, 50 mM NaCl, 1 mM DTT, 4% glycerol, room temperature, 30 min; GST-TFs on glutathione beads, 16-mer random dsDNA library, 0.1% formaldehyde crosslink after washing; high values mean tight binding
The target in assay [1] is T1, FLI1 (Homo sapiens, UniProt Q01543 1-452).
T1 sequence: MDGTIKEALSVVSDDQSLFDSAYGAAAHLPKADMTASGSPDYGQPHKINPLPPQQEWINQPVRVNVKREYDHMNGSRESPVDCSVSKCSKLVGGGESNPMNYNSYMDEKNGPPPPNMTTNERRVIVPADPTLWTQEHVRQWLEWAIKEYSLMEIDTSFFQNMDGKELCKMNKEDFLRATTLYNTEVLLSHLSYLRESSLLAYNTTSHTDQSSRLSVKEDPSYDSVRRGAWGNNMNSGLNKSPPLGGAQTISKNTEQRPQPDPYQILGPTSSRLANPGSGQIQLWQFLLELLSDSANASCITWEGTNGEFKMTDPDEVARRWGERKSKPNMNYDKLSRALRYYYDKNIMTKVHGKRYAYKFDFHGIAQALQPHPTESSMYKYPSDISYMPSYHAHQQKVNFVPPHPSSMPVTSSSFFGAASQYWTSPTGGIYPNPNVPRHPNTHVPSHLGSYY
Conditions: protein: recombinant; tags: N-terminal GST; dsDNA, one strand shown. Put shortly:
(§1)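 The binding signal reported is, for every hexamer, its read frequency for a factor over its read frequency for the tag-only sample. Reads came from pools of yeast-expressed, GST-fused human transcription factors on glutathione beads, barcoded with DNA and mixed with that sample, which were incubated with 200 nmole of a random double-stranded 16-mer DNA library in Tris/NaCl/DTT/glycerol buffer at room temperature for 30 min. After washing, the pools were crosslinked with 0.1% formaldehyde, proximity-ligated with BsaI/T4 ligase for 1 h at 37 °C, PCR-amplified and sequenced on an Illumina NextSeq500.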

In assay [2] the target is T2, ELK1 (Homo sapiens, UniProt P19419 1-428).
T2 sequence: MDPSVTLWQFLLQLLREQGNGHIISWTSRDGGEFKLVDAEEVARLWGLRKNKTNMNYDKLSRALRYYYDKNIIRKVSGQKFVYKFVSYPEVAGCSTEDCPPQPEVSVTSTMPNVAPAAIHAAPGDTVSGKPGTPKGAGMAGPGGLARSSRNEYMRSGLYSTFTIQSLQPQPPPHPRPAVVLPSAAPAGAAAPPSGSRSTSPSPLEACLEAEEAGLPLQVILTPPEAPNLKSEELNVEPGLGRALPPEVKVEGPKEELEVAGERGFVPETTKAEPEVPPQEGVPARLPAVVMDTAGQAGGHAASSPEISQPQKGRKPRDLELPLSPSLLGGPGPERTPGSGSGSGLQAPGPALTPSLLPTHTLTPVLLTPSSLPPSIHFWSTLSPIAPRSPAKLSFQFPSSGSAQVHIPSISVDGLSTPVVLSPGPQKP
To be noted: protein: recombinant; tags: N-terminal GST; dsDNA, one strand shown. Summed up: as §1

In assay [3] the target is T3, GABPA (Homo sapiens, UniProt Q06546 1-454).
T3 sequence: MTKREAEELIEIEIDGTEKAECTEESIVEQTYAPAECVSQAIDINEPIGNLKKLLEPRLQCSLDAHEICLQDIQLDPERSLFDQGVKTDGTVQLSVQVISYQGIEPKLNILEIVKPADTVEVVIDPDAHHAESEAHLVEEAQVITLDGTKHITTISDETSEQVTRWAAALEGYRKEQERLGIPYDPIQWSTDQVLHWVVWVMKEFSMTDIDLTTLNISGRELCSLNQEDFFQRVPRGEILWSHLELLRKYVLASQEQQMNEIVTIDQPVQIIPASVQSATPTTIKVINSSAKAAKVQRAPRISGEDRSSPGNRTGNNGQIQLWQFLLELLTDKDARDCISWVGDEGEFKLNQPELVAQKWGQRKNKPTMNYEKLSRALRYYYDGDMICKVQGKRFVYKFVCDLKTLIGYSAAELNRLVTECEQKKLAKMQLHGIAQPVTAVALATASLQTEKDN
To be noted: protein: recombinant; tags: N-terminal GST; dsDNA, one strand shown. Put shortly: as §1

In assay [4] the target is T4, ERG (Homo sapiens, UniProt P11308 1-479).
T4 sequence: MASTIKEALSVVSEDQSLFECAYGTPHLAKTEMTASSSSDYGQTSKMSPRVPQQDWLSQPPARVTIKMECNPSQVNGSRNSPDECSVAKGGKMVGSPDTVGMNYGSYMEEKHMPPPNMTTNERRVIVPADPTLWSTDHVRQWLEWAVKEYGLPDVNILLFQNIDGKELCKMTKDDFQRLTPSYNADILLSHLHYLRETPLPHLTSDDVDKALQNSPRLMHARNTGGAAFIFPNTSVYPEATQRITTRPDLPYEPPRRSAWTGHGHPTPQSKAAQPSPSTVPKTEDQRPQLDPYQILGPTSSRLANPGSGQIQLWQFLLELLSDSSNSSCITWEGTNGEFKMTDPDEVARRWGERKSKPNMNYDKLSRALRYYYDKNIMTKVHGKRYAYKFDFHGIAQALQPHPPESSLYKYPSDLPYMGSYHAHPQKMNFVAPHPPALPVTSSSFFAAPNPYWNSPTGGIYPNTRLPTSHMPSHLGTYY
Conditions: protein: recombinant; tags: N-terminal GST; dsDNA, one strand shown. Put shortly: as §1

Assay [5] deals with ELF1 (Homo sapiens, UniProt P32519 1-619). Conditions: protein: recombinant; tags: N-terminal GST; dsDNA, one strand shown. Summed up:
as §1

For assay [6], the target named is T5, EHF (Homo sapiens, UniProt Q9NZC4 1-300).
T5 sequence: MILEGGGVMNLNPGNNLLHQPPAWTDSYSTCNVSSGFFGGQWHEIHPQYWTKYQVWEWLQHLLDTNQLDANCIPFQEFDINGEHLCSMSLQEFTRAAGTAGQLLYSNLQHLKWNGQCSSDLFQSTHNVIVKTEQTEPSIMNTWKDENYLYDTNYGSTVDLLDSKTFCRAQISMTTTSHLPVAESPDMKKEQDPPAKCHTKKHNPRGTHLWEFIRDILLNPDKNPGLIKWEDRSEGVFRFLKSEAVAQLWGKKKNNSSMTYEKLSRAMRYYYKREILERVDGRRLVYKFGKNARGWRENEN
To be noted: protein: recombinant; tags: N-terminal GST; dsDNA, one strand shown. Summed up: as §1

For assay [7], the target named is SPI1 (Homo sapiens, UniProt P17947 1-270). Conditions: protein: recombinant; tags: N-terminal GST; dsDNA, one strand shown. Put shortly:
as §1

The target of assay [8] is SPIB (Homo sapiens, UniProt Q01892 1-262). To be noted: protein: recombinant; tags: N-terminal GST; dsDNA, one strand shown. Put shortly: as §1
Chain of SPIB (Q01892 whole entry): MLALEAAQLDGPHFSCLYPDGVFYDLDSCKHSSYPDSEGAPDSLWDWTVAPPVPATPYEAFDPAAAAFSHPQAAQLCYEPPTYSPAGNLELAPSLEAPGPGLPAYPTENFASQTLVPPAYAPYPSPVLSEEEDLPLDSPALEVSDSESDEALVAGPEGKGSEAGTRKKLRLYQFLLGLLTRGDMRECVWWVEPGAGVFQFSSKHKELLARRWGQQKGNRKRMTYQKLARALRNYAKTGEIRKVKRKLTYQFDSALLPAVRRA
Assay [9] deals with T6, ELK3 (Homo sapiens, UniProt P41970 1-407).
T6 sequence: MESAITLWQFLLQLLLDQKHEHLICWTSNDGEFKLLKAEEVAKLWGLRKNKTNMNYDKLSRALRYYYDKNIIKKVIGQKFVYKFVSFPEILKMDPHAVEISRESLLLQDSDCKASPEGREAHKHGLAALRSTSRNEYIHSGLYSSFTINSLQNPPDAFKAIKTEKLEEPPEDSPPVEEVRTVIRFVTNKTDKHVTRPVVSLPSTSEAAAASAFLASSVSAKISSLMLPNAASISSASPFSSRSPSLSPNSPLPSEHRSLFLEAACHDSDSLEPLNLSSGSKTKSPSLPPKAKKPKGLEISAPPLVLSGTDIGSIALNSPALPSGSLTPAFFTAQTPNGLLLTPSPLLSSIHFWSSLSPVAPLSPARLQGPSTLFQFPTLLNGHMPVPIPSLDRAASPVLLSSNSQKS
To be noted: protein: recombinant; tags: N-terminal GST; dsDNA, one strand shown. Summed up: as §1

Assay [10] concerns the target T7, FEV (Homo sapiens, UniProt Q99581 1-238).
T7 sequence: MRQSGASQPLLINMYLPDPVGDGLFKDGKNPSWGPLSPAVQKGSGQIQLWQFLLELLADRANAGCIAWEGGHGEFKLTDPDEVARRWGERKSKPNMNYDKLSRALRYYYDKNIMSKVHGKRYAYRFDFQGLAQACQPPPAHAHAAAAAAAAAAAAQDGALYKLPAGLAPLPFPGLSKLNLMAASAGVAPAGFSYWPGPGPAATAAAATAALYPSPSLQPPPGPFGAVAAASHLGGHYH
To be noted: protein: recombinant; tags: N-terminal GST; dsDNA, one strand shown. Put shortly: as §1

Assay [11] deals with ETV5 (Homo sapiens, UniProt P41161 1-510). To be noted: protein: recombinant; tags: N-terminal GST; dsDNA, one strand shown. Put shortly: as §1
Chain of ETV5 (P41161 whole entry): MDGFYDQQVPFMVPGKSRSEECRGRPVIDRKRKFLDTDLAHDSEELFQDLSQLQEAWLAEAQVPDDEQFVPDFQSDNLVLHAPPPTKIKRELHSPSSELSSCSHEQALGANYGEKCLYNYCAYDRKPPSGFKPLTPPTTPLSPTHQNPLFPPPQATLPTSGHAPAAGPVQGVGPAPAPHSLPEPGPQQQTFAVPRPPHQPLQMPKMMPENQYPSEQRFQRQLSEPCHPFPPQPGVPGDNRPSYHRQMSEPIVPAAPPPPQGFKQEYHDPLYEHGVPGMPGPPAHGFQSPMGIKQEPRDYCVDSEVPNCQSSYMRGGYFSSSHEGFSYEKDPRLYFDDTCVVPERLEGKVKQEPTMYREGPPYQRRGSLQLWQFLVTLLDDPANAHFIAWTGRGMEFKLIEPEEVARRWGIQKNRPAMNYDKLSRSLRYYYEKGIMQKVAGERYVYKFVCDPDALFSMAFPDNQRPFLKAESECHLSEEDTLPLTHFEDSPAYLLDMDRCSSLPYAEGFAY
For assay [12], the target named is HSF1 (Homo sapiens, UniProt Q00613 1-529). Conditions: protein: recombinant; tags: N-terminal GST; chain copies: 3; dsDNA, one strand shown. Put shortly: as §1
Chain of HSF1 (Q00613 whole entry): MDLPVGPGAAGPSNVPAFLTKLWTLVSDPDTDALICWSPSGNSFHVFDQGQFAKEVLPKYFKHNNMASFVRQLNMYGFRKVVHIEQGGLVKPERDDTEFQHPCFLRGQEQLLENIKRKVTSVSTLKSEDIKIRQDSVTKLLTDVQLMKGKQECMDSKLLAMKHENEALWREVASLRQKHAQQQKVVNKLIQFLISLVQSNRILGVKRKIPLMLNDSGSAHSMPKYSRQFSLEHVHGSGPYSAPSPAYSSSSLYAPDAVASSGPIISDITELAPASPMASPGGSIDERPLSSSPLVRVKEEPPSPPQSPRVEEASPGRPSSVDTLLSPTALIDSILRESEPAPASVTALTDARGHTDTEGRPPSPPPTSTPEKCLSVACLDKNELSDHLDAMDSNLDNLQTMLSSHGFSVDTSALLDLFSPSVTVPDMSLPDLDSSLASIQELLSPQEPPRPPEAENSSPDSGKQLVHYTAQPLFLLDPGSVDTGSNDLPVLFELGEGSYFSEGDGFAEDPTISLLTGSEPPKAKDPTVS
For assay [13], the target named is T8, SPIC (Homo sapiens, UniProt Q8N5J4 1-248).
T8 sequence: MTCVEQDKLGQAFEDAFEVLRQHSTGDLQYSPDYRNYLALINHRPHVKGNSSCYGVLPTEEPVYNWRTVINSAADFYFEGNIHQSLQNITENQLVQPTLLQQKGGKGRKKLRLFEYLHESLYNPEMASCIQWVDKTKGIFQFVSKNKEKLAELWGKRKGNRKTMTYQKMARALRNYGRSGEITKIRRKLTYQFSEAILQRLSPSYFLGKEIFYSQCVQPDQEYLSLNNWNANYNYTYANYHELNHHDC
Conditions: protein: recombinant; tags: N-terminal GST; dsDNA, one strand shown. Summed up: as §1

The target of assay [14] is ELF4 (Homo sapiens, UniProt Q99607 1-663). To be noted: protein: recombinant; tags: N-terminal GST; dsDNA, one strand shown. Summed up:
as §1

In assay [15] the target is T9, ELK4 (Homo sapiens, UniProt P28324-2 1-405).
T9 sequence: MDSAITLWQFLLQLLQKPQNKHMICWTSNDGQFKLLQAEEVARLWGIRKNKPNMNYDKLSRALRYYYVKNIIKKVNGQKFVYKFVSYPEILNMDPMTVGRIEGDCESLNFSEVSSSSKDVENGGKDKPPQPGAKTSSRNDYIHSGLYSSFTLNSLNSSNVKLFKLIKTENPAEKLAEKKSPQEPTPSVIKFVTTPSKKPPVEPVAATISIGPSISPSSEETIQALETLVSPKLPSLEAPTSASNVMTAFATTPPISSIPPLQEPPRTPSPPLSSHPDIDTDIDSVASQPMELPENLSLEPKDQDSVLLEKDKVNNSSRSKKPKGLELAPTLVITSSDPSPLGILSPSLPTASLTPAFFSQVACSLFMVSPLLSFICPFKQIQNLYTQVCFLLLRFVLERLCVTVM
Conditions: protein: recombinant; tags: N-terminal GST; dsDNA, one strand shown. Put shortly:
as §1

The target of assay [16] is T10, ETV2 (Homo sapiens, UniProt O00321 1-342).
T10 sequence: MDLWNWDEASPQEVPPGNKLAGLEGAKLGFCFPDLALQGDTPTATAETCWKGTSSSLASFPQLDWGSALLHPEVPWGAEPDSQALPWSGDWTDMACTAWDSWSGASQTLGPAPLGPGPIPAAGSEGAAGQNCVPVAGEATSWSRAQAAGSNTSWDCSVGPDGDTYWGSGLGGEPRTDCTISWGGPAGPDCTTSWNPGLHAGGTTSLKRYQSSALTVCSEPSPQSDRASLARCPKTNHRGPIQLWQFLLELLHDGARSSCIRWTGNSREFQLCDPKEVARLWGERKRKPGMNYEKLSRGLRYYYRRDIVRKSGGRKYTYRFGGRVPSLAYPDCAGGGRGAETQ
Conditions: protein: recombinant; tags: N-terminal GST; dsDNA, one strand shown. Summed up: as §1

The target in assay [17] is T11, ELF3 (Homo sapiens, UniProt P78545 1-371).
T11 sequence: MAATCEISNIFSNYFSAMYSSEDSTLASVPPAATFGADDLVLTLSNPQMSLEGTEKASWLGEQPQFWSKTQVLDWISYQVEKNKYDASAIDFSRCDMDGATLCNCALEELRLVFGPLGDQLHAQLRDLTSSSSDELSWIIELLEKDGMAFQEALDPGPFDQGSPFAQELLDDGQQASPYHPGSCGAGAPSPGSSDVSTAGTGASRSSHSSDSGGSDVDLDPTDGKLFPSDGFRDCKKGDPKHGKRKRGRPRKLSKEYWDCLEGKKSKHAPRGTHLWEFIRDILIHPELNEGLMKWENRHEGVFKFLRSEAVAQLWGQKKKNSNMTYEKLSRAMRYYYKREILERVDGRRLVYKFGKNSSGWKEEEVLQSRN
To be noted: protein: recombinant; tags: N-terminal GST; dsDNA, one strand shown. Summed up:
as §1

The target in assay [18] is CRX (Homo sapiens, UniProt O43186 1-299). Conditions: protein: recombinant; tags: N-terminal GST; dsDNA, one strand shown. Summed up:
as §1

For assay [19], the target named is ETV1 (Homo sapiens, UniProt P50549 1-477). Conditions: protein: recombinant; tags: N-terminal GST; dsDNA, one strand shown. Put shortly:
as §1

Chain of CRX (O43186 whole entry): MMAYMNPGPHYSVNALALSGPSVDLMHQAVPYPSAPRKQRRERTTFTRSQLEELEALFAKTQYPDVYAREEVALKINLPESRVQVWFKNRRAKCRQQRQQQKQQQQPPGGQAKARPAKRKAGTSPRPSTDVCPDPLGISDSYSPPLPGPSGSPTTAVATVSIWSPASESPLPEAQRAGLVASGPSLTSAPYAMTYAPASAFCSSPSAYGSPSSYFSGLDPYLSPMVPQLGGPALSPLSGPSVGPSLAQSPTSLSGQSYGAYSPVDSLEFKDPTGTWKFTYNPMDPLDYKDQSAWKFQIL
Chain of ELF4 (Q99607 whole entry): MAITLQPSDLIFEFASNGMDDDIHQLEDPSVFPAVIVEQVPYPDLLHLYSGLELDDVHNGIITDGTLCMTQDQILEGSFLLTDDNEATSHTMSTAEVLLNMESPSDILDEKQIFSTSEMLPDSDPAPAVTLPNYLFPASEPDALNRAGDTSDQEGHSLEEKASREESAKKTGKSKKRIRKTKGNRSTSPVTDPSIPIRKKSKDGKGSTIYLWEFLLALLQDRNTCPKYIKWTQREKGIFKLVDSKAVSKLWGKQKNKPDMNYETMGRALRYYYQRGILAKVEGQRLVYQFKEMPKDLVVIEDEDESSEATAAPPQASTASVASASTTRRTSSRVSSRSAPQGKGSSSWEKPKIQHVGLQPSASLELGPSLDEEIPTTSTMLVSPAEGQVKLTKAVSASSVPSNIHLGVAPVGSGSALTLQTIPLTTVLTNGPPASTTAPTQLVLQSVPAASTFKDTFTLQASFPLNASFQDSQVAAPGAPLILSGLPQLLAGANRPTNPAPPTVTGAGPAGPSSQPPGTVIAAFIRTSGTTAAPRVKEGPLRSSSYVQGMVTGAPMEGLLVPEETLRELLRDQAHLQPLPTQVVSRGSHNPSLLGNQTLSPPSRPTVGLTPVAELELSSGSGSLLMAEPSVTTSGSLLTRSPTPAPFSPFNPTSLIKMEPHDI
Chain of ELF1 (P32519 whole entry): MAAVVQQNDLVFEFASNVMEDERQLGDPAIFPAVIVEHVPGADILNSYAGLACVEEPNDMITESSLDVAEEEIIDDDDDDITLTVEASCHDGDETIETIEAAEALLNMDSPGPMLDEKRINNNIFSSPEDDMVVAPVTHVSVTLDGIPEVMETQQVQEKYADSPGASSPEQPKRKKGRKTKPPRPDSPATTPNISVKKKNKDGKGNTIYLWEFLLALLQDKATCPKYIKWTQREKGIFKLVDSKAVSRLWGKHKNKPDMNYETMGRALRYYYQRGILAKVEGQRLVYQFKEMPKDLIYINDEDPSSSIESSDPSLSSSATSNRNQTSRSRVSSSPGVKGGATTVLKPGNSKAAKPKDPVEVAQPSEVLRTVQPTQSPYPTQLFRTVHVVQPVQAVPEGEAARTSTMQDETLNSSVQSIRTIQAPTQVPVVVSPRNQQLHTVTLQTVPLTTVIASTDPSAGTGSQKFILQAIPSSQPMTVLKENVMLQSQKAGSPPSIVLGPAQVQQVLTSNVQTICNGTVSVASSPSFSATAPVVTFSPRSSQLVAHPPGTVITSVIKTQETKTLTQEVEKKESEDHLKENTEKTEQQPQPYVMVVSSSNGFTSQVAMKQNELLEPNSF
Chain of ETV1 (P50549 whole entry): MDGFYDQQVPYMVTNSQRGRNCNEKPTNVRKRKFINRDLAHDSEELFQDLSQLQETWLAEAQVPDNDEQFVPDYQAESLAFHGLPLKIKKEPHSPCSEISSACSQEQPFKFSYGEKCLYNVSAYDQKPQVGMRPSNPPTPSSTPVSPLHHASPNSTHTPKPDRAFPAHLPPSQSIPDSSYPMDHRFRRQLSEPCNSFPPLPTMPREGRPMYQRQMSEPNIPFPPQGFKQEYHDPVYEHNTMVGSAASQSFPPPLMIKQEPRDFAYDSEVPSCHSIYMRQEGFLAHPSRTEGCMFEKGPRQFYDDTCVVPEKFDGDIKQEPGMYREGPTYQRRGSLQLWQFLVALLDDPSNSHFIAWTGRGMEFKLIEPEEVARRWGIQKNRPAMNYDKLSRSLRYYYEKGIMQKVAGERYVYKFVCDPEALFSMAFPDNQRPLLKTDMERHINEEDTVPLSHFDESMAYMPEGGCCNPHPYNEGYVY

In the case of CTTTAA, the binding signal is 1.37 fold enrichment (6-mer frequency, TF over GST control) in [1]; 1.27 fold enrichment (6-mer frequency, TF over GST control) in assay [2]; 1.28 fold enrichment (6-mer frequency, TF over GST control) in assay [3]; 1.27 fold enrichment (6-mer frequency, TF over GST control) in assay [4]; 1.33 fold enrichment (6-mer frequency, TF over GST control) in [5]; 1.2 fold enrichment (6-mer frequency, TF over GST control) in assay [6]. Moreover, the binding signal in [7] was 1.39 fold enrichment (6-mer frequency, TF over GST control); in assay [8] it was 1.19 fold enrichment (6-mer frequency, TF over GST control); in assay [9], 1.28 fold enrichment (6-mer frequency, TF over GST control); in assay [10], 1.23 fold enrichment (6-mer frequency, TF over GST control); in assay [11], 1.24 fold enrichment (6-mer frequency, TF over GST control); in assay [12], 1.58 fold enrichment (6-mer frequency, TF over GST control). The binding signal in [13] is 1.36 fold enrichment (6-mer frequency, TF over GST control); in assay [14], 1.26 fold enrichment (6-mer frequency, TF over GST control); in [15] it was 1.28 fold enrichment (6-mer frequency, TF over GST control); in assay [16], 1.27 fold enrichment (6-mer frequency, TF over GST control); in [17], 1.39 fold enrichment (6-mer frequency, TF over GST control); in assay [18] it was 2.25 fold enrichment (6-mer frequency, TF over GST control). Further, the binding signal in assay [19] is 1.3 fold enrichment (6-mer frequency, TF over GST control).

The record behind these values is article PMC7862700, “An all-to-all approach to the identification of sequence-specific readers for epigenetic DNA modifications on cytosine”.
